# GPR151 ag: activators of human GPR151, primary screen, cell-based, PathHunter beta-arrestin, luminescence; hit rate 1% among 650,000; G-protein coupled receptor 151 (Homo sapiens), Q8TDV0; activation, % at 11.2 µM; PathHunter beta-arrestin GPR151 cells; in the data active means activation above about 4.9%;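 further: 0% = median of compound wells and 100% = cells with positive control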
# Target sequence (Q8TDV0 whole entry, looked up): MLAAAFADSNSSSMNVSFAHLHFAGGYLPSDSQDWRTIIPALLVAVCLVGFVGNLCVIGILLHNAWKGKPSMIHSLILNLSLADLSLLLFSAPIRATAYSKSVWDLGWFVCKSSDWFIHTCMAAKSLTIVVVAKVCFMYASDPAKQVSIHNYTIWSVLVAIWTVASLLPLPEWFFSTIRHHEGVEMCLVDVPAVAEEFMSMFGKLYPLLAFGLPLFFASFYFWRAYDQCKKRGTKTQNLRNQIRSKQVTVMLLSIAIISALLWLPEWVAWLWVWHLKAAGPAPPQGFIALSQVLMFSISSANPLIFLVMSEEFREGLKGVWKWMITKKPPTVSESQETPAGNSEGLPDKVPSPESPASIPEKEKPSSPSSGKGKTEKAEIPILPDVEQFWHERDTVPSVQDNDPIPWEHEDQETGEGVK
# MITF primary: MITF inhibitors, primary screen, biochemical, AlphaScreen, human; Microphthalmia-associated transcription factor (Homo sapiens), O75030; AlphaScreen MITF homodimerization, bead proximity signal; inhibition, % at 2.6 µM; hit rate 0.91% among 650,000; AID 1259374, 2018; in the data active means inhibition above about 50%;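 further: 0% = vehicle wells with protein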
# FBW7 activator: FBW7 E3 ligase activators, primary screen, biochemical, AlphaScreen, human; AlphaScreen FBW7–phospho-cyclin E peptide binding, activator screen; normalized activity (activation), % at 26.1 µM; hit rate 0.13% among 650,000; AID 1259310, 2017; in the data active means normalized activity above about 1.9%;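 further: purified mutant Fbw7 with reduced substrate affinity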
# TEAD-YAP block: TEAD-YAP interaction inhibition, primary screen, TEAD-YAP interaction inhibitor project, luminescence, HEK-TIYL cells | TEAD-Gal4/YAP UAS-luciferase luminescence | hit rate 1.4% among 640,000 | inhibition, % at 9.12 µM; in the data active means inhibition above about 32%;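 further: 0% = median of test compound wells and 100% = reference inhibitor wells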
# GPR151 conf act: GPR151 activators, triplicate retest, confirmation, cell-based, PathHunter beta-arrestin, luminescence | shares compounds with GPR151 ag | GPR151 PathHunter beta-arrestin cells, 90 min; % of EA-reagent control over plate median | activation, % at 11.2 µM | 6,700 tested, under 10 active | AID 1508609, 2020;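 active means mean percent activation across replicates above the confirmation screen cutoff of 4.91%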
# GPR119 ag: GPR119 activators in beta-arrestin cells, counter-screen for GPR151 activator project, cell-based, PathHunter beta-arrestin, luminescence, triplicate. 90 min; 0 = compound-well median, 100 = enzyme-acceptor control. hit rate 0.3% among 6,700. AID 1508611, 2020. shares compounds with GPR151 ag. activation, % at 11.2 µM;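 active means mean percent activation in the counterscreen above 29.09%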;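 further: counterscreen on off-target GPR119 to flag nonselective hits from the GPR151 activator screen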
# Numbers without * were called inactive; x = not tested or not shown. Only some compounds are listed: those with a hit (about 3.5% of all), similar ones and a draw of the others.
SMILES,GPR151 ag,MITF primary,FBW7 activator,TEAD-YAP block,GPR151 conf act,GPR119 ag
Cc1ccccc1C(=O)Nc1sc2c(c1C(=O)O)CCC(C(C)(C)C)C2 (stereo not given),0.4,-7.3,-0.1,12.7,x,x
Cc1[nH]c2ccccc2c1C(=O)CN(C)C,-0.8,-9.2,-0.2,-10.4,x,x
O=C(O)C1CSC(c2ccncc2)N1 (stereo not given),1.3,8.4,-0.4,-3.2,x,x
CCCNC(=O)CSc1nc2ccccc2n1CC(=O)NC1CCCC1,7.8*,-26.9,0.1,-8.5,0.0,-1.6
COc1ccc(C(=O)N2CCC(N3CCC(C)CC3)CC2)cc1,6.5*,28.5,0.2,7.0,1.4,-0.9
CCC(CO)Nc1ccc2ncc(-c3ccc(C)cc3)n2n1 (stereo not given),-0.4,14.4,-0.5,24.5,x,x
CC(C)(C)NS(=O)(=O)c1ccc2nc(NC(=O)c3cccnc3)sc2c1,6.2*,-4.7,-0.1,-5.0,0.9,12.8
CCOC(=O)CCC(=O)Nc1cc(-c2ccc(C)cc2)[nH]n1,0.2,-6.6,-0.1,1.8,x,x
Cc1cc(C)c2c(c1)CC(C)(C)C(=O)C2=O,-0.2,6.2,0.0,3.0,x,x
CC(=O)C(Sc1nc(NC(C)C)nc(N(C)C)n1)C(C)=O,5.3*,15.9,0.9,-12.2,-0.2,4.9
COc1ccc(CCNC(=O)COc2ccc(C(C)C)cc2)cc1,6.7*,-6.1,-0.1,3.0,-0.5,-11.8
CC(=O)N1CCc2cc(Br)cc(S(=O)(=O)Nc3noc4ccccc34)c21,19.0*,-17.4,0.3,-7.2,-0.5,-15.4
CC(C)NC(=O)Cn1cc2c(n1)CCCC2,0.1,-14.1,0.1,2.1,x,x
Clc1ccc(Sc2ncnc3sc4c(c23)CCCC4)cc1,15.1*,-0.8,0.1,-4.5,0.1,-11.2
CCOc1cc(C2C(C(=O)OC)=CN(CCOC)C=C2C(=O)OC)cc([N+](=O)[O-])c1O,6.0*,5.6,-0.4,4.4,0.9,-1.3
N#Cc1c(N)c(C(N)=S)n2c1CCC2,-1.3,22.7,-0.1,8.0,x,x
Cn1c(=O)c2c(ncn2CC(=O)N/N=C/c2cccc(F)c2)n(C)c1=O,5.6*,-2.3,-0.1,-3.6,-0.2,-5.8
N#CCSc1nc2c(c(=O)n1-c1ccccc1)C1(CCCCC1)Cc1ccccc1-2,-0.6,-5.6,-0.1,-5.1,x,x
COc1cc(Nc2nc(C)cc(NC3CC3)n2)cc(OC)c1OC,5.9*,3.2,-0.1,11.0,0.6,0.9
CC(C)(C)c1ccc(-c2ccc(OCCN3CCOCC3)nc2)cc1,5.8*,-1.9,-0.6,58.2*,-0.8,4.0
Cc1ccc(S(=O)(=O)Cn2nnnc2CN2CCN(c3ccccc3)CC2)cc1,0.3,-1.0,-0.1,0.2,x,x
CN1CCN(c2ncnc3c2c(-c2ccccc2)cn3-c2ccc(Cl)cc2)CC1,-1.9,4.3,-0.1,3.4,x,x
C=CCn1c(=O)c2c(nc3n(-c4cccc(Cl)c4)c(C)c(C)n23)n(C)c1=O,6.3*,-0.7,0.0,-4.6,-1.2,-2.6
CCNc1nc(NCc2nc3ccccc3[nH]2)c2ncn(-c3ccccc3)c2n1,2.5,7.6,-0.1,-0.9,x,x
CCOc1ccc(N(CC(=O)NC(C)(C)C)S(=O)(=O)c2ccc(C)cc2)cc1,-0.1,7.8,-0.1,0.6,x,x
SMILES,GPR151 ag,MITF primary,FBW7 activator,TEAD-YAP block,GPR151 conf act,GPR119 ag
Cc1ccc(N(C)C(=O)Cn2nc(Cc3cccnc3)c3ccccc3c2=O)cc1C,-0.2,1.8,0.4,-2.6,x,x
COc1cc(OC)c(C(=O)OC(C)C(=O)NC(N)=O)cc1OC (stereo not given),12.7*,5.7,-0.1,-4.0,0.6,2.8
CCC(=O)Nc1sc2c(c1C(=O)Nc1ccccc1C(=O)OC)CCC(C(C)(C)C)C2 (stereo not given),5.2*,1.4,-0.1,-1.0,-0.9,-12.4
COc1ccc(/C=C/C(=O)Nc2ccccc2C)cc1OC,0.7,11.0,-0.2,5.5,x,x
CCOC(=O)C1CCC(CN(Cc2cccc(Br)c2)S(=O)(=O)c2ccc(C(C)(C)C)cc2)CC1 (stereo not given),4.1,6.7,0.0,10.2,x,x
NCc1cccc(CNC(=O)c2c[nH]c3cc(-c4cn[nH]c4)ccc23)c1,5.1*,-10.6,-0.3,-11.5,-1.6,-7.4
COc1ccc(S(=O)(=O)Nc2cccc3c([N+](=O)[O-])cccc23)cc1OC,6.0*,-6.8,-0.2,-20.3,0.1,6.8
CC(C)COC(=O)C1=CN=C2SCCC(=O)N2C1c1ccccc1Cl (stereo not given),-1.3,18.4,0.7,4.9,x,x
CCOc1cccc(/C=N\NC(=O)c2ccc(Br)cc2)c1O,-0.6,19.7,-1.0,12.6,x,x
CN(C)CCNC(=O)c1ccc2c(c1)CC(c1nc3ccc(-c4ccnc(N)n4)cc3[nH]1)CO2 (stereo not given),-0.7,38.2,0.3,-1.8,x,x
COC(=O)c1ccc[n+](CC(=O)c2ccc(Br)cc2)c1,6.2*,-0.3,0.5,-1.5,0.1,1.3
O=C(NCCCN1CCN(c2ccc(Cl)cc2)CC1)Nc1ccccc1,6.6*,3.8,-0.2,-7.3,0.1,7.9
O=C(C1CC1)N1CCC(O)(c2ccccn2)CC1,0.7,1.3,0.0,-3.9,x,x
O=c1[nH]n(-c2ccc(C(F)(F)F)cc2[N+](=O)[O-])c(=O)c2ccccc12,-0.7,5.9,0.0,2.2,x,x
NC(=O)c1ccccc1Nc1cc(Oc2ccc(N3CCNCC3)cc2)ncc1C(F)(F)F,-1.7,-12.5,0.7,3.1,x,x
O=S1(=O)N=C(N(CCO)/N=C/c2cccc(O)c2O)c2ccccc21,5.9*,1.5,-0.2,-6.5,0.2,-5.8
Cc1ccc(NC(=O)c2sc3cc(C)ccc3c2Cl)cc1,1.2,-8.3,0.1,-37.0,x,x
Cc1cc(C)n(C(=O)COc2ccc(Cl)c(C)c2)n1,0.2,14.9,0.6,-7.0,x,x
CC(C)n1c2ccccc2c2n[nH]c(=S)nc21,6.7*,-14.2,0.0,-3.8,0.3,-0.8
CC(C)Oc1ccc(C(=O)NC(=S)N2CCOCC2)cc1,13.1*,2.2,0.0,-17.4,0.5,15.0
O=C(c1ccc(I)cc1)N1CCCc2ccccc21,0.6,-3.9,-0.1,13.8,x,x
CS(=O)(=O)N1N=C(c2ccc3nccnc3c2)CC1c1ccccc1 (stereo not given),5.0*,5.0,-0.1,-13.2,-0.8,-13.3

# Screening results as filed in PubChem BioAssay.
